Screening results (PubChem)
HSF1 inh = HSF1 inhibition; NIH3T3-HGL HSE-luciferase, MG132-induced, luminescence 8 h; stronger effect = lower value; actives 0.77% (n = 300,000); activity change, negative = inhibition, % at 7.5 µM (by protocol); AID 2098;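 active = more than half of replicate wells show activity change below -50%, luminescence cut by over half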;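 also: luciferase reports HSF-1 transcriptional activity via heat shock element; 0% = median of DMSO wells and -100% = zero luminescence signal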
p-CIP stab down = compounds decreasing mouse p/CIP protein stability | F442A p/CIP-EGFP cells, EGFP fluorescence, 16 h | Q05BA5 | actives 0.01% (n = 290,000) | decrease of EGFP signal, % at 10 µM;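 active = EGFP signal decrease of at least 30% at 10 µM or well 3 SD below plate mean, unless failing retest; inactive = the rest, including hits failing retest or dose response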
Target sequence (Q05BA5 1-1403): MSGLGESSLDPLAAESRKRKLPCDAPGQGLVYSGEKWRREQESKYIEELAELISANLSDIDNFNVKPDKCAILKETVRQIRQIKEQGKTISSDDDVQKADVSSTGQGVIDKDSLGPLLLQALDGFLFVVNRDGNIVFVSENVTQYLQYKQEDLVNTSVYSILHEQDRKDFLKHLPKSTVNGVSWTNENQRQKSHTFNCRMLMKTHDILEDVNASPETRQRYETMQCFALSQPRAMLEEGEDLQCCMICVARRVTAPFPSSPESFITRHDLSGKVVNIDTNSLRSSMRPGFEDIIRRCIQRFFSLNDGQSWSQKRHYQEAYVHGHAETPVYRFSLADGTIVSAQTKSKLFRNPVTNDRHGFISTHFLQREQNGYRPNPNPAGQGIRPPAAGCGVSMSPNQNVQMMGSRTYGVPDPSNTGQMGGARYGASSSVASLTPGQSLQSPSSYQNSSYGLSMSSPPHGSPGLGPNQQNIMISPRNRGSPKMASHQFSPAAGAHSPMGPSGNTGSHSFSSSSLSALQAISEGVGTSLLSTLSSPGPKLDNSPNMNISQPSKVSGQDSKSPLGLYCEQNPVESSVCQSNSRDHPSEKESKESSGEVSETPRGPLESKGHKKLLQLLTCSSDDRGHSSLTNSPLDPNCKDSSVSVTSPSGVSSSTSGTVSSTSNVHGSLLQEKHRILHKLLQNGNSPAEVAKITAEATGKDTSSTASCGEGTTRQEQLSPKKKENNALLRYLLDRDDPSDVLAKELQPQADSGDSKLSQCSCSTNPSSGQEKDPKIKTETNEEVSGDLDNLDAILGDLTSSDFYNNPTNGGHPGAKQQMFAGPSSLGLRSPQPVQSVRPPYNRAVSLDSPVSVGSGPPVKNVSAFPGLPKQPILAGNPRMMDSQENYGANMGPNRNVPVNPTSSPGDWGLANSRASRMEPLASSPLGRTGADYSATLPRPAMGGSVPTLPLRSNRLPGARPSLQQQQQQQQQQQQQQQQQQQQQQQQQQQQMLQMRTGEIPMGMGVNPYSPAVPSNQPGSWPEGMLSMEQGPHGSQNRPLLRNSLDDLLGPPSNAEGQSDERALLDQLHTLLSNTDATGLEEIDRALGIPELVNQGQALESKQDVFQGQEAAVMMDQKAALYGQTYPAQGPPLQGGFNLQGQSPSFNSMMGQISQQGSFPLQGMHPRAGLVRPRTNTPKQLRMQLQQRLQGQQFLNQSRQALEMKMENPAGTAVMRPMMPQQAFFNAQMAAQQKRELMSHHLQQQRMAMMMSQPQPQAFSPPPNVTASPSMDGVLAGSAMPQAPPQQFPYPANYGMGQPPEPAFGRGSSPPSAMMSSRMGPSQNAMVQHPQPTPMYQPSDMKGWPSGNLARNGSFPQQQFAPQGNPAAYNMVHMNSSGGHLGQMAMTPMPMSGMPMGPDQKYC
HSP90 refold inh = blocks HSP90-mediated luciferase refolding in reticulocyte lysate. Rabbit reticulocyte lysate, luciferase refolding luminescence, 3 h. inhibition, % at 5.6 µM. actives 0.91% (n = 290,000);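 active = inhibition above the screen-wide mean plus 3 SD, computed separately per campaign, cut at about 16% in these data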;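 also: 0% = DMSO wells and 100% = 60 µM geldanamycin wells; inhibitors lower the luminescence because luciferase stays unfolded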
Hsp70 activator = transcriptional activators of Hsp70; AID 1203; activation, % at 10 µM; actives 0.04% (n = 200,000); HeLa Hsp70 promoter luciferase reporter, luminescence; scaled: vehicle 0, proteasome-inhibitor control 100%;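 active = activation above the mean across all tested compounds plus 3 SD, cutoff set per campaign, cut at about 5.5% in these data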;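 also: 100% = MG132 at 30 µM as the positive control and 0% = DMSO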
HSF-1 act = increases HSF-1 driven luciferase reporter signal | NIH3T3-HGL HSF-1 luciferase reporter, MG132, 8 h; 100% = twice DMSO control signal | activation, % at 9 µM | actives 1.7% (n = 300,000);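 active = mean replicate activation of at least 50% with a set share of replicates each reaching 50%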;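 also: 0% = median of the neutral control wells and 100% = twice that signal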
NALP1 inh = NALP1 inhibition | S. cerevisiae NALP1/ASC/caspase-1 growth, X-gal OD620, 72 h | inhibition, % at 10 µM | actives 0.61% (n = 280,000); in the data active = inhibition mostly above about 24%, no sharp cut-off; inactive = mostly below about 32%
* hit, by the source's call. Rows were chosen to be rich in hits. Some 3.8% of all compounds tested hit in one or more screens of this group.

What do the screens show for `CCc1ccccc1Cn1c(=O)oc2cccnc21`?
HSF1 inh: 4; p-CIP stab down: 5; HSP90 refold inh: 1; HSF-1 act: 42; NALP1 inh: -7

How did Cc1cc(C(=O)Nc2cccc(C)c2C)c2ccccc2n1 do in these assays?
HSF1 inh: 3; p-CIP stab down: -3; HSP90 refold inh: -1; HSF-1 act: 1; NALP1 inh: 17

What do the screens show for `O=C(NC(Nc1nc2ccc([N+](=O)[O-])cc2s1)(C(F)(F)F)C(F)(F)F)c1ccccc1Cl`?
HSF1 inh: -12; p-CIP stab down: -2; HSP90 refold inh: 2; Hsp70 activator: 0; HSF-1 act: -10; NALP1 inh: 105*

Results for CCSc1nnc(NC(=O)CSc2nnc(CNC(=O)c3ccc(OC)c(OC)c3)o2)s1 ?
HSF1 inh: -3; p-CIP stab down: 6; HSP90 refold inh: -2; Hsp70 activator: 0; HSF-1 act: -12; NALP1 inh: 18

How did O=C(O)c1ccccc1C(=O)Nc1ccc(Br)c2cccnc12 do in these assays?
HSF1 inh: 36; p-CIP stab down: 12; HSP90 refold inh: 13; Hsp70 activator: 0; HSF-1 act: 51*; NALP1 inh: 12

How did Cc1ccc(-c2nc3cnccn3c2Nc2c(C)cccc2C)o1 do in these assays?
HSF1 inh: -82*; p-CIP stab down: -30; HSP90 refold inh: -2; Hsp70 activator: 0; HSF-1 act: -85; NALP1 inh: 87

Results for N#C/C(=C\C=C\c1ccccc1[N+](=O)[O-])C(=O)NC1CCCCC1 ?
HSF1 inh: 34; p-CIP stab down: 5; HSP90 refold inh: 1; Hsp70 activator: 1; HSF-1 act: 82*; NALP1 inh: 9

Results for O=[N+]([O-])c1c(NCCCO)cc(Sc2nc3ccccc3s2)c2nonc12 ?
HSF1 inh: 223; p-CIP stab down: -5; HSP90 refold inh: -2; Hsp70 activator: 1; HSF-1 act: 272*; NALP1 inh: 22

Results for Nc1nnnn1CC(=O)N/N=C/c1cccs1 ?
HSF1 inh: 2; p-CIP stab down: -17; HSP90 refold inh: -4; HSF-1 act: 21; NALP1 inh: 6

Results for Cn1c(CCN2CCCCC2)nc2cc(NC(=O)COc3ccccc3)ccc21 ?
HSF1 inh: 54; p-CIP stab down: -2; HSP90 refold inh: -1; HSF-1 act: 58*; NALP1 inh: 13

How did Cc1nnc(Sc2cc(NCCO)c([N+](=O)[O-])c3nonc23)s1 do in these assays?
HSF1 inh: 117; p-CIP stab down: -3; HSP90 refold inh: 4; Hsp70 activator: 0; HSF-1 act: 153*; NALP1 inh: -15

How did COC(=O)CSc1nnc(CNS(=O)(=O)c2ccc(C)cc2)n1C do in these assays?
HSF1 inh: -2; p-CIP stab down: -12; HSP90 refold inh: -3; Hsp70 activator: 0; HSF-1 act: 4; NALP1 inh: 36*

How did COc1ccc(-c2nn(-c3ccccc3)cc2C(=O)O)cc1OC do in these assays?
HSF1 inh: -7; p-CIP stab down: -11; HSP90 refold inh: 6; Hsp70 activator: 0; HSF-1 act: 6; NALP1 inh: -19

What do the screens show for `CCc1c(C)c(C#N)c2nc3ccccc3n2c1-n1nc(C)cc1C`?
HSF1 inh: 5; p-CIP stab down: -5; HSP90 refold inh: 4; Hsp70 activator: 0; HSF-1 act: -2; NALP1 inh: 23

Results for O=C(O)CCN1C(=O)c2ccc(Oc3ccc([N+](=O)[O-])cc3)cc2C1=O ?
HSF1 inh: 1; p-CIP stab down: 4; HSP90 refold inh: 1; HSF-1 act: 0; NALP1 inh: 0

Results for Cc1cccc(C)c1N1CCN(C(=O)Nc2ccc3c(c2)OCCO3)CC1 ?
HSF1 inh: -48; p-CIP stab down: -8; HSP90 refold inh: -5; Hsp70 activator: 0; HSF-1 act: -51; NALP1 inh: -3

Results for CC(C)c1ccc(/C=N/NC(=O)C2CCCC2)cc1 ?
HSF1 inh: 27; p-CIP stab down: 16; HSP90 refold inh: -4; HSF-1 act: 52*; NALP1 inh: 6

Results for COc1ccc(NC(=O)Nc2c(C)n(C)n(-c3ccccc3)c2=O)c(OC)c1 ?
HSF1 inh: -9; p-CIP stab down: -6; HSP90 refold inh: -2; HSF-1 act: -8; NALP1 inh: 7

How did O=[N+]([O-])c1ccccc1OCc1nc(-c2cccs2)no1 do in these assays?
HSF1 inh: 27; p-CIP stab down: 5; HSP90 refold inh: -8; Hsp70 activator: 0; HSF-1 act: 82*; NALP1 inh: -8

How did Cc1ccc(C)n1NC(=O)c1ccccc1O do in these assays?
HSF1 inh: -85*; p-CIP stab down: -22; HSP90 refold inh: 1; Hsp70 activator: 0; HSF-1 act: -88; NALP1 inh: 6

How did CN(C)c1ccc(/C=N/NC(=O)c2cccc(N3CCCC3=O)c2)cc1 do in these assays?
HSF1 inh: -82*; p-CIP stab down: -11; HSP90 refold inh: 5; Hsp70 activator: 0; HSF-1 act: -87; NALP1 inh: 22

What do the screens show for `CN(C)c1ccc(/C=N/NC(=S)NCc2ccccc2)cc1`?
HSF1 inh: 16; p-CIP stab down: -5; HSP90 refold inh: -1; Hsp70 activator: 0; HSF-1 act: 55*; NALP1 inh: -1

How did CCOC(=O)c1c(C)[nH]c(C)c1S(=O)(=O)N1CCN(c2ccc(F)cc2)CC1 do in these assays?
HSF1 inh: 28; p-CIP stab down: -37; HSP90 refold inh: -2; HSF-1 act: 63*; NALP1 inh: 12

Results for Clc1ccccc1CSc1nnc(-c2ccncc2)o1 ?
HSF1 inh: 9; p-CIP stab down: -19; HSP90 refold inh: -1; Hsp70 activator: 0; HSF-1 act: inconclusive; NALP1 inh: 3

Results for Cc1cccc(N2CCN(C(=O)CSCc3c(C)noc3C)CC2)c1C ?
HSF1 inh: 9; p-CIP stab down: -11; HSP90 refold inh: 0; Hsp70 activator: 0; HSF-1 act: 54*; NALP1 inh: 13

Results for O=C(N/N=C/c1cn(-c2ccccc2)nc1-c1ccccc1)c1ccco1 ?
HSF1 inh: -1; p-CIP stab down: 9; HSP90 refold inh: -1; Hsp70 activator: 0; HSF-1 act: 16; NALP1 inh: 27

Results for CN=C1SC(CC(=O)Nc2ccccc2F)C(=O)N1/N=C/c1ccc(O)c(OC)c1 (configuration not stated) ?
HSF1 inh: 20; p-CIP stab down: -7; HSP90 refold inh: -3; Hsp70 activator: 0; HSF-1 act: 40; NALP1 inh: -21

Results for CCOc1ccc2nc(SCc3ccccc3C#N)sc2c1 ?
HSF1 inh: 68; p-CIP stab down: -17; HSP90 refold inh: -1; Hsp70 activator: 0; HSF-1 act: 115*; NALP1 inh: 11
